From PubChem BioAssay (NCI)
About 83,000 compounds went through this panel and 20% of them were active in at least one assay; those are over-represented in the sample as a whole.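 Growth was measured after 48 h exposure to one concentration of compound in 96-well plates. Values under 10 count as active.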 Unmarked numbers belong to inactive results. The source made the active and inactive calls.

tested on: ACHN renal; assay: NCI-60 one-dose screen, 48 h (100 = growth as untreated, 0 = no growth, -100 = all killed); conditions: 10 µM unless noted
Experimental: Growth inhibition of the ACHN human tumor cell line is measured as a screen for anti-cancer activity. Cells are grown in 96 well plates and exposed to the test compound for 48 hours. Compounds are tested at a single concentration, which is 10^-5 M for most compounds. The reported endpoint is percent growth (GI% or GIPRCNT), where numbers from 0 - 100% represent growth inhibition, and numbers from -100% - 0 represent cell death. For example, a value of 40 represents 60% growth inhibition. A value of 0 means no net growth occurred over the course of the experiment. A value of -40 indicates 40% of cells at the beginning of the experiment died by the end of the experiment. A value of -100 means all cells are dead at the end of the experiment.
NCI-60 Human Tumor Cell Lines Screen was performed using the standard one-dose NCI protocol, which is described in more detail at https://dtp.cancer.gov/discovery_development/nci-60/default.htm.
Compounds with GIPRCNT values below 10 were considered active. Activity score was based on GIPRCNT using the following formula: […]
Score is 0 for GIPRCNT values of 100 or above, 50 for GIPRCNT values of 0, and 100 for GIPRCNT values of -100.

Structure (SMILES)	growth
CC(=O)Nc1cccc(Nc2nc(N[C@H](C)c3ccccc3)c3ccccc3n2)c1	77.9%
COc1cc(-c2nn(C(C)(C)C)cc2-c2ccnc(NCCCNS(=O)(=O)c3ccccc3)n2)ccc1Cl	77.2%
COc1cc(-c2nc3sccn3c2-c2ccnc(S(C)(=O)=O)n2)ccc1F	90.4%
O=C(NNc1nc2cc(F)c(F)cc2n2c(CN3CC4CNCC4C3)ccc12)c1ncccn1 (stereo not given)	12.7%
Cn1ccnc1C(=O)/C=C/c1ccc(CNC(=O)c2ccc(F)cc2)cc1	43.4%
C#Cc1nc(C(=O)NCCC(=O)Nc2ccc(NC(=O)c3ccc(/C=C/C(=O)c4nccn4C)cc3)cc2)cs1	-67.5% (active)
c1n[nH]cc1-c1nc2ccc3[nH]ncc3c2c2c1CCCC2	10.8%
COc1ccc(NC(=O)Nc2ccc3c(ccn3C(=O)c3cccc(F)c3)c2)cc1	53.9%
c1cn2c(ccc3nc(-c4cn[nH]c4)c4c(c32)CCCC4)n1	26.4%
Nc1nc(Nc2ccccc2SSc2ccccc2Nc2nc(N)nc(-c3ccccc3)n2)nc(-c2ccccc2)n1	55.8%
O=C(CCn1c[n+](CC(=O)c2ccc(-c3ccccc3)cc2)c2ccccc21)Nc1cccc2cccnc12	103%
C/C(=N\O)[C@H]1C[C@]23CC[C@]4(C)[C@H](CC[C@@H]5[C@@]6(C)CC/C(=N/O)C(C)(C)[C@@H]6CC[C@]54C)[C@H]2[C@H](C)C1(C)OC3	104%
O=C(NNc1nc2cc(F)ccc2n2cccc12)c1ccncn1	13.3%
C#Cc1nc(C(C)=O)cs1	106%
CCOc1ccc(C(=O)Nc2ncc(Cc3ccc(F)cc3)s2)cc1	37.6%
CCCC(=O)NC(c1cccnc1)c1cc(C(C)(C)C)c2cccnc2c1O (stereo not given)	12.1%
CCO/C=N/C1=C(C#N)C(c2ccc(OC)cc2)c2sc3c(CC)cccc3c2O1 (stereo not given)	46.8%
COc1ccc(-c2cc(-c3ccc(Cl)cc3)c(C#N)c(=O)n2Cc2ccc(C(=O)O)cc2)cc1	102%
Cc1ccc(NC(=O)c2ccc(CN3CCOCC3)c(C(F)(F)F)c2)cc1Oc1ccc(-c2[nH]nc3ncnc(N)c23)cc1	58.2%
Nc1nc(-c2cccc([N+](=O)[O-])c2)c(N=Nc2ccc([N+](=O)[O-])cc2Cl)s1	7.06% (active)

Structure (SMILES)	growth
COc1cc2c(cc1OC)C(Sc1ccc(F)cc1)c1c(nc(N)c(C#N)c1N)O2 (stereo not given)	-99.3% (active)
CC[C@]12C=CCN3CC[C@@]4(c5cc(NC(=O)COc6cc(O)c7c(=O)cc(-c8ccccc8)oc7c6)c(OC)cc5N(C)[C@H]4[C@@](O)(C(=O)OC)[C@@H]1OC(C)=O)[C@@H]32	-78.1% (active)
NS(=O)(=O)c1ccc(Nc2nc(SCC(=O)c3ccc(Cl)cc3)nc3c2CCCC3)cc1	42%
CNC(=O)c1c(NC(=O)c2ccccc2C(F)(F)F)sc2c1CCC(=O)C2	9.31% (active)
Cn1cc(-c2nnc(N)nc2-c2c[nH]c3ccc(F)cc23)c2cc(F)ccc21	47.7%
C=C(C=O)[C@@H]1CC[C@]2(CO)CC[C@]3(C)[C@H](CC[C@@H]4[C@@]5(C)CCCNC(C)(C)[C@@H]5CC[C@]43C)[C@@H]12	88.9%
O=C1[C@H]2Cc3c([nH]c4ccccc34)[C@@H](c3ccc(Cl)cc3)N2C(=O)CN1C1CCN(Cc2ccccc2)CC1	40.6%
CC1=CC(=O)C2=C(C)CC(OC(=O)CCc3ccccc3)[C@@H]3[C@H](OC(=O)[C@@H]3C)[C@@H]12 (stereo not given in full)	101%
NC(N)=Nc1ccc(Oc2cccc(NC(N)=Nc3ccc(I)cc3F)c2)cc1	101%
CC(C)(C)c1ccc(C(=O)Nc2sc3c(c2C(N)=O)CCC(O)C3)cc1 (stereo not given)	25.4%
CCn1c2ccccc2c2cc(-n3nncc3-c3ccccc3)ccc21	29.2%
CNC(=O)c1cc(-n2ccc3cc(NC(=O)Nc4ccc(N5CCOCC5)c(C(F)(F)F)c4)ccc32)ccn1	56.9%
Nc1ncc(-c2ccc3ncnc(Nc4cccc(Cl)c4F)c3c2)cn1	25.3%
c1ccc(C(c2nc3ncncc3[nH]2)N2CSc3nc4ncncc4n3C2)cc1 (stereo not given)	81.9%
O=S(=O)(NCCCNc1nccc(-c2[nH]c(-c3ccccc3)nc2-c2ccc(Cl)c(O)c2)n1)c1cccc2ccccc12	19.6%
CCCn1cnc2c(c1=N)C(c1ccc(F)cc1)c1sc3c(CC)cccc3c1O2 (stereo not given)	18.3%
O=C(CCn1c[n+](CC(=O)c2ccc(F)cc2)c2ccccc21)Nc1cccc2cccnc12	95.7%
C=C(C)[C@@H]1CC[C@]2(COC)CC[C@]3(C)[C@H](CC[C@@H]4[C@@]5(C)CCCNC(C)(C)[C@@H]5CC[C@]43C)[C@@H]12	67%
COc1cc(OC)cc(C(=O)Nc2cccc(C#Cc3cccc4[nH]nc(N)c34)c2)c1	35.4%
O=C(CCC(=O)N1CCOCC1)OCCCCCCSc1ccc([N+](=O)[O-])c2nonc12	-97.7% (active)
